Experimental findings from PubChem BioAssay are described below.

Each structure is given as a SMILES string.

The assay in a line: MRP1 drug-resistance reversers in H69AR cells – cell-based, doxorubicin co-treatment, pilot screen (AID 601). The settings on record: H69AR cells + 2 uM doxorubicin, CellTiter-Glo, 72 h; measured here: viability with 2 uM doxorubicin; at 10 µM; stronger effect = lower value.
For the compound `CC(=O)Nc1ccc(NS(=O)(=O)c2ccc(Cl)c(C(=O)O)c2)cc1`, the viability amounted to 92.8%.

As to `CCN1CCCC1CNCc1ccc(Cl)cc1Cl` (centres undefined), the viability was found to be 94.4%.

Consider `Cc1sc2ncnc(SCC(=O)N3CCCC3)c2c1C`, for which the viability is 83.3%.

As for `Brc1ccc2[nH]ncc2c1`, the viability is 91.5%.

As for `CCOC(=O)c1cccc(NC(=O)CSc2nc3cccnc3n2C)c1`, the viability was 94.7%.

Turning to `CCn1c(SCC(=O)N2c3ccccc3CCc3ccccc32)nc2c1c(=O)n(C)c(=O)n2C`, the viability was found to be 95.8%.

On to `CCN(C(=O)CN1CCN(c2ccccc2OC)CC1)c1c(N)n(Cc2ccccc2)c(=O)[nH]c1=O`, for which the viability was determined as 90.8%.

As to `O=C(NCc1ccccn1)c1ccc2nc(-c3ccco3)c(-c3ccco3)nc2c1`, the viability is 79.8%.

For the compound `COCCNC(=O)c1c(N)n(/N=C/c2cccs2)c2nc3ccccc3nc12`, the viability was determined as 74.4%.

For `CN(C)Cc1c(O)ccc2oc(Cc3ccccc3)cc12`, the viability is 80%.

As for `COc1cc(/C=N/n2c(C)nnc2C)cc(OC)c1OC`, the viability was 83.6%.

On to `Cn1c(=O)c2c(nc(NCc3ccco3)n2C/C=C/c2ccccc2)n(C)c1=O`, for which the viability came to 96.1%.

On to `CCn1c(C(Cc2ccccc2)NC(=O)COC)nc2ccccc21` (centres undefined), for which the viability turned out to be 78.6%.

Take `COc1ccccc1OCc1ccc(C(=O)Nc2ccncc2)o1`: the viability came to 89.4%.

As for `COc1ccc(OC)c(-n2nnnc2SCC(=O)NCc2ccc3c(c2)OCO3)c1`, the viability is 94.9%.

Regarding `O=C(CSc1nnc(-c2cnccn2)n1Cc1ccco1)c1ccc(Cl)cc1`, the viability was 83.5%.

Turning to `Cc1cc(=O)oc(C)c1C(=O)O`, the viability turned out to be 84.7%.

For the compound `COc1cccc(CN=CC2=C(O)CC(C)(C)CC2=O)c1OC`, the viability turned out to be 101%.

In the case of `O=C(CCNC(=O)Cn1ccc2ccccc2c1=O)NCCN1CCN(c2ccccc2F)CC1`, the viability worked out at 79%.
